Inconclusive results are not listed. Activity calls are given as the source filed them. Calls come from the whole dose curve.
Experiment: qHTS assay to identify small molecule agonists or antagonists of the thyroid stimulating hormone receptor (TSHR) signaling pathway - wild type cell line counter screen (AID 1259384)
Settings: HEK293 wild type, cAMP HTRF counter-screen, active compounds read high; series mostly up to 92.4 µM; cAMP activity change: at the top concentration
Description: U.S. Tox21 Program National Center for Advancing Translational Sciences [NCATS] NIH Chemical Genomics Center [NCGC] U.S. Environmental Protection Agency [EPA] National Institutes of Environmental Health Sciences [NIEHS] National Toxicology Program [NTP] U.S. Food and Drug Administration [FDA] Tox21 Assay Overview: TSHR is the receptor for thyrotropin (thyroid stimulating hormone or TSH), a member of the glycoprotein hormone family. TSH is released by the anterior pituitary gland and is the main regulator of thyroid gland growth and development. Upon binding circulating thyrotropin, a G-protein signal cascade activates adenylyl cyclase and […] cAMP concentration is increased. cAMP is a key second messenger involved extensively in cellular signal transduction pathways associated with the majority of G-protein coupled receptors (GPCRs). The activation of these GPCRs by neurotransmitters, lipids, nucleotides, peptides and hormones results in the activation or the inhibition of plasma membrane-bound adenylate cyclase through heterotrimeric G-proteins. A cell-based TSHR-Hek293 assay can be used to identify TSHR agonists. To eliminate the false positive compounds identified from screening a cell-based TSHR-Hek293 cell line, cAMP assay in a wild type Hek293 cells was used as a counter screening.
Tox21 Assay Protocol Summary: Hek293 cells (wild type) were dispensed at 800 cells/4 uL/well in 1536-well white plates using a Multidrop dispenser. After the assay plates were incubated at a 37 C/5% CO2 incubator for 18 hrs, 23 nL of compounds dissolved in DMSO, positive controls or DMSO only was transferred to the assay plate by a pin tool, followed by 1 ul medium containing Ro20-1724. After 30 min of incubation at room temperature, 2.5 ul/well of cAMP-d2 and 2.5 ul/well of anti-cAMP-cryptate were added respectively into the assay plates using a Flying Reagent Dispenser. The plates were incubated at room temperature for 1 hr. The fluorescence intensity in the plates was measured using an Envision plate reader. Each test compound was measured at 15 concentrations and in triplicates.
% is set by controls: 0 for no effect and ±100 for the full control effect.

| SMILES | cAMP activity change | outcome |
| --- | --- | --- |
| COc1ccccc1C=O | 3.12% (inactive) |  |
| CCC(C)c1cc([N+](=O)[O-])cc([N+](=O)[O-])c1OC(=O)OC(C)C (stereo not given) | -4.74% (inactive) |  |
| c1ccc2c(c1)CCC2 | 0.254% (inactive) |  |
| Cc1ccc2ccc3cccc4ccc1c2c34 | -2.33% (inactive) |  |
| CCCCCCCCCCCCCC[n+]1ccccc1 | 0.733% (inactive) |  |
| CCC(=O)OCCc1ccccc1 | -3.8% (inactive) |  |
| CCCN(CCc1cccs1)[C@H]1CCc2c(O)cccc2C1 | 4.83% [at 42.5 µM] (inactive) |  |
| CC1(C)C(=O)N(Br)C(=O)N1Br | 0.33% (inactive) |  |
| S=P(N1CC1)(N1CC1)N1CC1 | 3.49% (inactive) |  |
| CC(C)c1ccc(O)c(C(C)C)c1 | 0.857% (inactive) |  |
| CCCCCCCCCCCC(=O)N(CC)CC | 4.63% (inactive) |  |
| CC(C)(C)C1=CC(=O)C=C(C(C)(C)C)C1=O | 4.12% (inactive) |  |
| O=S(=O)(O)c1cc(S(=O)(=O)O)c2ccc3c(S(=O)(=O)O)cc(S(=O)(=O)O)c4ccc1c2c43 | 5.29% [at 18.9 µM] (inactive) |  |
| Brc1ccccc1-c1ccccc1 | -1.19% (inactive) |  |
| CCCCCCOc1ccc(O)cc1 | 4.14% (inactive) |  |
| CCOC(=O)CN | 5.07% (inactive) |  |
| C=CC(=O)OCCN(CC)CC | 0.577% (inactive) |  |
| OCCCCl | 6.61% (inactive) |  |
| Brc1ccccn1 | -0.452% (inactive) |  |
| O=CC1CC1 | -3.8% (inactive) |  |

| SMILES | cAMP activity change | outcome |
| --- | --- | --- |
| CC(=O)c1ccccc1N | -3.99% (inactive) |  |
| CCCCCCCC/C=C\CCCCCCCC(=O)OCCOC(=O)CCCCCCC/C=C\CCCCCCCC | 5.75% (inactive) |  |
| CC1=C(/C=C/C(C)=C/C=C/C(C)=C/C(=O)Nc2ccc(O)cc2)C(C)(C)CCC1 |  | inactive |
| CS(C)(=O)=O | 4.21% (inactive) |  |
| COc1nccnc1CC(C)C | -1.7% (inactive) |  |
| C/C=C/c1ccc(OC)c(OC)c1 | 0.526% (inactive) |  |
| CCc1ccc(O)c(C(C)(C)C)c1 | 0.93% (inactive) |  |
| CCCCCCCCCCCCCOP(=O)(O)O | 2.47% (inactive) |  |
| CCOCOCC | 6.41% (inactive) |  |
| CC(=O)Oc1ccc(C2(c3ccc(OC(C)=O)cc3)C(=O)Nc3ccccc32)cc1 | -0.337% [at 42.5 µM] (inactive) |  |
| CCN(CC)CCSC(=O)C(c1ccccc1)c1ccccc1 | 3.75% [at 42.5 µM] (inactive) |  |
| C=C(C)C(=O)OCCC[Si](Cl)(Cl)Cl | 1.67% (inactive) |  |
| CC1(C)C(=O)N(CO)C(=O)N1CO | 0.0285% (inactive) |  |
| CNCC[C@H](Oc1cccc2ccccc12)c1cccs1 | -4.68% [at 42.5 µM] (inactive) |  |
| NCCCC(O)(P(=O)(O)O)P(=O)(O)O | 1.82% [at 42.5 µM] (inactive) |  |
| CCC(C)C(=O)OC (stereo not given) | 7.07% (inactive) |  |
| O=C(NO)c1ccccc1 | 5.79% (inactive) |  |
| CO[Si](CCC1CCC2OC2C1)(OC)OC (stereo not given) | 0.621% (inactive) |  |
| CCO[Si](C)(C)OCC | 6.91% (inactive) |  |
| CC(=O)O[C@@H]1C[C@@H]2CC[C@@]1(C)C2(C)C | -4.37% (inactive) |  |

Source: PubChem BioAssay (Tox21)
